{"source": "the supplement of paper PMC10681739"}
{"biological_target": "T1, ETS1 (UniProt P14921)", "T1 sequence": "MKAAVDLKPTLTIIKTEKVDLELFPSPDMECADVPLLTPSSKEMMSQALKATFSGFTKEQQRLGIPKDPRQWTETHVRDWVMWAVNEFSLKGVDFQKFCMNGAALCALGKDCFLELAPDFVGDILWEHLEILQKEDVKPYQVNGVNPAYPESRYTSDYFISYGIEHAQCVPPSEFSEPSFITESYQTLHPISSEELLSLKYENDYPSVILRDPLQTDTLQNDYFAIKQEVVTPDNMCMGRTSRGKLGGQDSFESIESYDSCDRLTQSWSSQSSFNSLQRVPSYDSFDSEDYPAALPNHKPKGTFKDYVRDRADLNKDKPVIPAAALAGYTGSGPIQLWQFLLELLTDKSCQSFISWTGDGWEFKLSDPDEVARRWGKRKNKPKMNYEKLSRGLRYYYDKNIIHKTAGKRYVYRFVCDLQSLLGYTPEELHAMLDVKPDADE", "assay": "ETS1 binding intensity (PBM fluorescence), ETS1 alone (arbitrary fluorescence units); higher = stronger binding", "settings": "ETS1 concentration 1 nM; RUNX1 concentration 0 nM"}
{"sequence": "CTCCCCCTTTTTTTCCTGTGGTTTCATTGCATGTTG", "ETS1 binding intensity": 454}
{"sequence": "GGCTTCCGCCGCCACCACTGCCCCTCAACCGCCACG", "ETS1 binding intensity": 518}
{"sequence": "CTCAGCTCCGCGGAAGTTGCGGTAAGTGGAGCTTTG", "ETS1 binding intensity": 962}
{"sequence": "CACTGATTAAGAGGAAGTGTGTGTGGTTATTACCGT", "ETS1 binding intensity": 1980}
{"sequence": "AACAGCTTCCGGCACGGGGGCTGTGGTTGTGTTGGA", "ETS1 binding intensity": 670}
{"sequence": "TGCTTCCCTTCCGTTCCGACAGCGAAAACCGCTGCC", "ETS1 binding intensity": 532}
{"sequence": "AGAGCAACAGGATGCAAATAACCACAAGCAAGAATA", "ETS1 binding intensity": 920}
{"sequence": "GACCAGGCGAGAGGATGTGGGTATGAGGGAGGAGCT", "ETS1 binding intensity": 819}
{"sequence": "TCTCTTCCGTTCTCTGGTAGCTTTGTGGTAGCTTTG", "ETS1 binding intensity": 369}
{"sequence": "GCACACCGGAACTCACACCTGAAACCACAGAACCAA", "ETS1 binding intensity": 868}
{"sequence": "TCTTCAGGCGTCTTTCCGGTGGTGGTCGTTTTTGCT", "ETS1 binding intensity": 1530}
{"sequence": "TGCATGCAACAGGAAGTGGGGTGTGGTTTGTTCTGG", "ETS1 binding intensity": 11600}
{"sequence": "CCCCTCTCTCCCACTTCCTGTGGTCTCAGTCTTTGT", "ETS1 binding intensity": 3360}
{"sequence": "GGTTGTAAGTTCACAGGATGTGGTGTGTCCCTGTGG", "ETS1 binding intensity": 4130}
{"sequence": "GAAACCGGAAGCGGCGGCTGTCCGCGGTGCCGGCTG", "ETS1 binding intensity": 5800}
{"sequence": "CCCAGCCGAGGGAGGAAGCCTGCGGTCACTGCCATC", "ETS1 binding intensity": 402}
{"sequence": "CAGGTGTTCAGGAAACAAAACCACAGACTTTTTCAC", "ETS1 binding intensity": 562}
{"sequence": "ACACTGAGCTGAACGGAAATGTGGTTCTCACCTCAT", "ETS1 binding intensity": 2670}
{"sequence": "TCCCCGGCAGCTTCCTCGCCCCGACCGCAGTGTTCC", "ETS1 binding intensity": 368}
{"sequence": "GTTTACAGGGGACAGGAAATGTGGGTGAACTCAGCC", "ETS1 binding intensity": 6160}
{"sequence": "TCCAGCCCCACCGGAAGTGGATGTGGTTAATCTAGT", "ETS1 binding intensity": 28800}
{"sequence": "TCTTGTTTCTTCCGTTACCGGAGCGCGGTCACGTGA", "ETS1 binding intensity": 455}
{"sequence": "GCGGCGAACCGGACGCCCCAACCACCCGCCCCCCAC", "ETS1 binding intensity": 1710}
{"sequence": "CCGCCGACACACTTCCGGCGGCCACCACAGGGTATT", "ETS1 binding intensity": 3140}
{"sequence": "CCTTCCTTCCTGCTGTGTACGTTGTGGTCACAGCAC", "ETS1 binding intensity": 419}
{"sequence": "CTGCCGCTGCCTTCCGCCCCCACACACGCACACCAC", "ETS1 binding intensity": 686}
{"sequence": "TCGGCGGATATGAAAAAAAGTCCGTGGTCACGTGCA", "ETS1 binding intensity": 475}
{"sequence": "TCTTCTTCCTCCCCCACCCCAAAAGCCACAGGTGAC", "ETS1 binding intensity": 492}
{"sequence": "GAATGACAGAAGCGGAAACCACATGAAAAAGGTGTT", "ETS1 binding intensity": 2010}
{"sequence": "CTGCAGATGCATTTCCTTTTTGTGGTAGCAAGCGTG", "ETS1 binding intensity": 570}
{"sequence": "TTCTGCTACATCCTGCCCACTCCCTGTGGCTTCCAC", "ETS1 binding intensity": 1090}
{"sequence": "GGCAGCAAGAAAGGAAATAGTGTGGTTGGGTGGAGA", "ETS1 binding intensity": 1050}
{"sequence": "AACACCTCACACTTCCTGCCCACAAGATAAGAGCCT", "ETS1 binding intensity": 895}
{"sequence": "TCCTCCGTTTCCGTAGTTCCGAGTTGCGGTTTCTCC", "ETS1 binding intensity": 487}
{"sequence": "GCGCACTTCCGGGCTGGTGAACGCGGTGACGTCACC", "ETS1 binding intensity": 1250}
{"sequence": "CGACCGGAACCACTCTGAGGCGCTGCCGCAGACACC", "ETS1 binding intensity": 533}
{"sequence": "CCTGTTTCCTGCCATCTGCCCTTCCTTTGTGGTCAA", "ETS1 binding intensity": 774}
{"sequence": "GCGCTTCCTGCCAGCTTGGAGGATAACCGCCTACCG", "ETS1 binding intensity": 505}
{"sequence": "AGCGCGCCGCCGACCGGATGCGGGAACTGGGCTCGG", "ETS1 binding intensity": 11800}
{"sequence": "TGATAAAACACAGGATGTGGTAAGGGAGCTGGCCAA", "ETS1 binding intensity": 3350}
